According to PubChem BioAssay AID372 (MTDP, 2006):
Several values for one entry are separate records, joined by “and”; a condition that tells them apart may be missing. Identical values can stand only once. The campaign covered roughly 100,000 compounds. About 770 (0.77%) were called active. Rule as the data show it: active = inhibition above about 50%; inactive = the rest. For the sample, actives were picked, then their nearest neighbours and some compounds at random.

The compounds below were run against Gag-Pol polyprotein (Human immunodeficiency virus type 1 group M subtype B (isolate HXB2)) (UniProt P04585) (assay: RNase H inhibition, HIV 1 Gag Pol polyprotein, FRET biochemical assay, screening (AID 372)). Conditions: HIV-1 RT RNase H, FRET RNA/DNA substrate fluorescence; at 10 µM; stronger effect = higher value.

| Compound | inhibition |
| --- | --- |
| Cc1cccc(/C=N/NC(=O)c2cc(O)cc(O)c2)c1 | 0% (inactive) |
| Cc1cc(C=O)c(C)n1-c1cccc([N+](=O)[O-])c1 | 6% (inactive) |
| Cc1ccc(C(=O)Nc2ccc3oc(-c4ccccc4Cl)nc3c2)cc1[N+](=O)[O-] | 55% (active) |
| COc1ccc(C(=O)NC(=S)Nc2ccc(Br)cc2)cc1[N+](=O)[O-] | 0% (inactive) |
| Cc1ncc(CO)c(/C=N/Nc2ccccc2)c1O | 13% (inactive) |
| Cc1ccc(NC(=O)c2cccc([N+](=O)[O-])c2)cc1C | 1% (inactive) |
| COC(=O)c1ccccc1NC(=O)c1cccc(C)c1 | 4% (inactive) |
| COc1cc2ccccc2cc1C(=O)NC(=S)Nc1cccc(-c2nc3ccccc3s2)c1C | 15% (inactive) |
| COc1cccc(NC(=O)c2ccc(C(C)(C)C)cc2)c1 | 11% (inactive) |
| C/C(=N\NC(=O)c1cc(C2CC2)[nH]n1)c1ccc(C)cc1 | 8% (inactive) |
| CCc1nnc(NC(=O)CCCOc2ccc(Cl)cc2C)s1 | 12% (inactive) |
| Oc1ccccc1C(=S)N1CCOCC1 | 24% (inactive) |
| Cc1ccc(C)c(OCCOc2ccc(Cl)cc2/C=C2\SC(=S)NC2=O)c1 | 63% (active) |
| O=C(Nc1ccccc1)Nc1nnc(Cc2ccc(Cl)c(Cl)c2)s1 | 16% (inactive) |
| CCOC(=O)C1CCCN(C(=O)N2CCOCC2)C1 (configuration not stated) | 12% (inactive) |
| COc1cc(/C=C2/SC(=S)NC2=O)cc(Cl)c1OCC(C)COc1ccccc1 (configuration not stated) | 50% (active) |
| CCc1ccc(NC(=O)C(CC)c2ccccc2)cc1 (configuration not stated) | 44% (inactive) |
| CCOC(=O)C1=C(C)N=c2s/c(=C\c3ccc(-c4ccc(OC)cc4[N+](=O)[O-])o3)c(=O)n2C1c1ccc(OC)cc1 (configuration not stated) | 0% (inactive) |
| S=C(NCCC(c1ccccc1)c1ccccc1)Nc1ccc(Cl)cc1Cl | 12% (inactive) |
| COc1ccc(C(=O)Nc2ccc(NC(C)=O)cc2)cc1[N+](=O)[O-] | 5% (inactive) |
| COc1ccc(OC)c(C2NC(=S)NC(C)=C2C(=O)Nc2ccc(C)c(Cl)c2)c1 (configuration not stated) | 15% (inactive) |
| CCN1CCn2c3c(c4cc(Br)ccc42)CCCC31 (configuration not stated) | 7% (inactive) and 3% (inactive) |
| COc1ccc(/C(C)=N/OCC(=O)N2CCN(C(c3ccccc3)c3ccccc3)CC2)cc1OC | 51% (active) |
| CC(C)C1=CC(=NS(=O)(=O)c2ccc(Cl)cc2)C=C(C(C)C)C1=O | 5% (inactive) |
| O=C(Nc1ccc2oc(-c3cc(Br)ccc3Cl)nc2c1)c1ccc([N+](=O)[O-])o1 | 20% (inactive) |
| C=CCOc1ccc(/C=C2/C(=O)NC(=O)N(c3ccccc3F)C2=O)cc1 | 7% (inactive) |
| CCOc1cc(/C=C2\SC(=S)NC2=O)ccc1OCCOc1ccccc1Cl | 43% (inactive) |
